High-throughput results from PubChem.
Rows were chosen to be rich in hits. Some 2% of all compounds tested hit in one or more screens of this group.
CCHF vOTU inh-1 = blocks the CCHF virus ovarian tumor domain protease | CCHFV vOTU protease, Pep-AMC fluorescence | inhibition, % at 11.5 µM | 370,000 compounds, 0.55% hits | AID 651958; also: 0% = vehicle wells with enzyme and 100% = no enzyme wells
PrPC surface inh = reduces human prion protein on the cell surface; P04156; cell surface PrPC, TR-FRET read-out; inhibition, % at 13.8 µM; 370,000 compounds, 0.43% hits; in the data active = inhibition above about 24%; also: 0% = median of the test wells and 100% = reference compound wells
Yp Topo-I inh = Y. pestis Topo-I inhibition via cleavage products; activity, % at 10 µM; Y. pestis Topo-I cleavage product accumulation, plate reader; 360,000 compounds, 0.064% hits; in the data active = activity above about 50%, passing the limit was not always enough; inconclusive = no clear call, values can overlap the other calls
PfHsp40 yeast = restores yeast growth despite PfHsp40 toxicity. growth rescue, % at 12.5 µM. AID 504582. S. cerevisiae expressing PfHsp40, growth rescue, ATP luminescence. 340,000 compounds, 0.68% hits; in the data active = growth rescue above about 28%, passing the limit was not always enough; inconclusive = no clear call, values can overlap the other calls;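 also: yeast W303a lacking pdr1 and pdr3 grown in galactose medium; growth measured after three days at 30 °C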
PrP 5UTR inh = suppresses PrP 5' UTR mRNA reporter expression | cell-based PrP 5' UTR mRNA reporter, plate reader | inhibition, % (concentration not given with the values) | 340,000 compounds, 0.35% hits; in the data active = inhibition above about 52%; also: 0 = median of the neutral control wells
BJeLR lethal = BJeLR cell viability loss; BJeLR (HRASV12) viability, CellTiter-Glo ATP luminescence, 48 h; inhibition, % (no concentration beside the values); 300,000 compounds, 0.17% hits; AID 1554; in the data active = inhibition above about 50%; inconclusive = no clear call, values can overlap the other calls
CCHF vOTU inh-2 = CCHFV vOTU protease inhibition, confirmation; shares compounds with CCHF vOTU inh-1; Recombinant CCHFV vOTU, Pep-AMC fluorescence; inhibition, % at 11.5 µM; 1,900 compounds, 17% hits
PrPC TRFRET cf = cell surface PrPC inhibition, TR-FRET confirmation; shares compounds with PrPC surface inh; cell surface PrPC level; inhibition, % at 13.8 µM; 1,500 compounds, 65% hits; AID 743200; in the data active = inhibition above about 25%
LD9 tox = counter-screen for PrPc inhibitors: cytotoxicity in LD9 cells; shares compounds with PrPC surface inh; luminescence viability; inhibition, % at 13.8 µM; 1,500 compounds, 29% hits; in the data active = inhibition above about 9.5%
Active calls of the source: *; ? = inconclusive; · = no result given. Rule as the data show it, unless noted: active = inhibition above about 30%; inactive = the rest.

SMILES	CCHF vOTU inh-1	PrPC surface inh	Yp Topo-I inh	PfHsp40 yeast	PrP 5UTR inh	BJeLR lethal	PrPC TRFRET cf	LD9 tox	others
COc1cccc(OCc2cc(C(=O)N(C)Cc3nc4ccccc4[nH]3)no2)c1	14	29*	22	2	-72	7	39*	2
S=c1[nH]c2ccccc2n2c(=S)[nH]nc12	0	30*	11	3	-24	8	59*	0
Cc1ccc(S(=O)(=O)N2CCCCC2)cc1NC(=O)Cn1ncc(Cl)c(Cl)c1=O	22	31*	3	-1	9	·	-7	94*
CCCCCCCn1c2c(c(=N)c3ccccc31)CCC2	-6	30*	36	0	-28	16	31*	15*
CC1(c2ccc3c(c2)OCO3)NC(=O)N(CC(=O)Nc2ccccc2[N+](=O)[O-])C1=O (stereo not given)	-4	-12	1	-1	-6	·	·	·
CC(=O)N(Cc1ccc(F)cc1)c1cccc(C)c1C	0	-1	-4	-1	-16	-2	·	·
CCCC1CCC2(CCCN2CCOC(=O)Nc2ccccc2)CC1 (stereo not given)	·	2	·	·	·	·	·	·
CCOC(=O)c1c(NC(=O)CSc2nnc(Cc3ccccc3)o2)sc(C(C)=O)c1C	-12	27*	4	1	-14	18	21	6
O=C(NC1CCCCCCC1)c1cc(COc2ccc3ncccc3c2)on1	2	28*	27	2	-21	23	19	18*
CC(C)(C)c1ccc(OCCC(=O)Nc2cccc(S(=O)(=O)N3CCCCC3)c2)cc1	26	24*	20	1	0	2	20	-1
Oc1ccc2c3c1O[C@H]1c4[nH]c5ccccc5c4C[C@@]4(O)[C@@H](C2)N(CC2CC2)CC[C@]314	9	-3	-6	-1	-18	·	·	·
COc1cc(NC2CCCCC2O)c2nc(-c3ccc(Cl)cc3)ccc2c1 (stereo not given)	24	39*	5	1	-68	5	6	-2
Cc1cc2ccccc2n1CCNC(=O)C1CCCC1	15	40*	-5	-1	-28	-3	4	1
CC(C)C1Cc2ccccc2-c2[nH]c(=S)[nH]c(=O)c21 (stereo not given)	-9	75*	-3	·	·	2	94*	-5
O=C(c1ccccc1)N1N=C(c2ccccc2)CC1(O)C(F)(F)F (stereo not given)	8	10	2	1	-9	1	·	·
CCOC(=O)c1c(C)n(CC)c2c1cc(O)c1ccccc12	-3	25*	-13	0	-20	-8	11	-4
CC1CCN(C(=O)/C(=C\c2ccco2)NC(=O)c2ccccc2)CC1	15	-10	3	0	-8	-7	·	·
COc1ccc(C2CC(=O)C(c3ccc(Cl)c(Cl)c3)=CN2Cc2ccccc2)cc1 (stereo not given)	-4	14	·	·	·	·	·	·
COC(=O)c1ccc(C=NNC(=O)c2cc(-c3ccc(C)c(C)c3)n[nH]2)cc1	2	4	·	·	·	·	·	·
CCOc1ccc(OCCC(=O)OCC(=O)c2c(N)n(CC(C)C)c(=O)n(C)c2=O)cc1	2	1	4	·	·	·	·	·
O=C(O)c1ccccc1Nc1ccc([N+](=O)[O-])cc1C(=O)O	-8	1	3	0	-28	1	·	·
C[C@H](O)[C@@H]1C(=O)N2CCc3c([nH]c4cccc(-c5ccccc5)c34)[C@@H]2C[C@@H]1N(C)C(=O)OCc1ccccc1	-30	13	·	·	·	·	·	·
Cc1cc(N2CCCC2=O)cc(C)c1S(=O)(=O)NCCOc1ccc(C(C)(C)C)cc1	28	32*	36	12	-3	-3	29*	8
CC(=O)CSc1ncnc2sc3c(c12)CCCC3	21	30*	-9	3	-14	7	20	-10
CCOc1ccc2c(c1)C(C)=CC(C)(C)N2S(=O)(=O)c1ccc(NC(C)=O)cc1	4	24*	32	1	78*	50	12	16*
SMILES	CCHF vOTU inh-1	PrPC surface inh	Yp Topo-I inh	PfHsp40 yeast	PrP 5UTR inh	BJeLR lethal	PrPC TRFRET cf	LD9 tox	others
S=c1[nH]nc(-c2n[nH]c3c2CCC3)n1N=Cc1c[nH]c2ccccc12	5	6	·	·	·	·	·	·
BrC(=C\c1ccccc1)/C=N/n1cnnc1	18	34*	6	1	-17	19	4	37*
CC(=O)c1sccc1NC(=O)c1ccccc1C(=O)O	5	47*	6	0	-8	11	109*	-6
CCCCCCCC/C=C\CCCCCCCC(=O)NCCc1ccc(O)c(O)c1	30*	83*	21	20	-3	·	44*	65*	CCHF vOTU inh-2=27
Cc1ccc(S(=O)(=O)N2CCCCC2)cc1NC(=O)CSc1ncnc2ccccc12	-8	63*	-3	0	-44	-4	71*	-15
O=[N+]([O-])c1ccc(-c2nnc(-c3ccccc3)c(NCCCO)n2)cc1	11	-47	-11	-1	-10	-1	·	·
CCCCC(=O)N(Cc1ccccc1)c1ccccc1C(=O)Nc1cc(OC)ccc1OC	10	3	·	·	·	·	·	·
COc1ccc(C(=O)Nc2ccc(NC(=O)c3cc(OC)c(OC)c(OC)c3)cn2)cc1	-6	43*	7	0	-14	-17	38*	2
COc1ccc(/C=C2\Sc3ccc(C(=O)N4CCc5ccccc5C4)cc3N(C)C2=O)cc1	·	·	·	·	·	10	·	·
COC(=O)C1=C(C)NC2=C(C(=O)c3ccccc32)C1c1cccc(OC)c1 (stereo not given)	6	2	-15	-1	-16	-10	·	·
O=[N+]([O-])c1cc(CN2CCCC2)c2cccnc2c1O	·	·	5	11	-11	·	·	·
COc1cc(Cn2c3ccc(NC(=O)CCc4ccc(O)cc4)cc3c(=O)n2C)ccc1F	-73	28*	4	·	·	·	20	-5
Cc1ccc(C=Nn2c(-c3n[nH]c4c3CCC4)n[nH]c2=S)s1	14	-13	·	·	·	·	·	·
Cc1cnc(NC(=O)CN2CCN(c3ccccn3)CC2)s1	-3	38*	8	-1	-13	7	31*	11*
c1ccc(COCCc2cn(Cc3ccccc3)c3ccccc23)cc1	4	-3	·	·	·	·	·	·
COc1ccc(C(=O)CC(=O)c2ccccc2O)cc1	-135	-1	-11	-1	-59	-11	·	·
O=C(OCc1ccc(F)cc1)c1ccc2c(c1)-c1ccccc1C2=O	-2	-8	8	1	-15	-12	·	·
